# In paper PMC4336329 (PLoS ONE, 2015):
# Among all 310,000 compounds or so, about 2,200 (0.71%) showed an effect of 50% or more. The effect is printed as a negative number. The full list was thinned out, with strong results kept by preference.
# Biological target: human ether-à-go-go-related gene (hERG) potassium channel (human, UniProt Q12809)
# Assay: primary screen, population patch clamp on CHO cells stably expressing hERG; higher = less effect of the substance
# Chain of human ether-à-go-go-related gene (hERG) potassium channel (Q12809 whole entry, looked up): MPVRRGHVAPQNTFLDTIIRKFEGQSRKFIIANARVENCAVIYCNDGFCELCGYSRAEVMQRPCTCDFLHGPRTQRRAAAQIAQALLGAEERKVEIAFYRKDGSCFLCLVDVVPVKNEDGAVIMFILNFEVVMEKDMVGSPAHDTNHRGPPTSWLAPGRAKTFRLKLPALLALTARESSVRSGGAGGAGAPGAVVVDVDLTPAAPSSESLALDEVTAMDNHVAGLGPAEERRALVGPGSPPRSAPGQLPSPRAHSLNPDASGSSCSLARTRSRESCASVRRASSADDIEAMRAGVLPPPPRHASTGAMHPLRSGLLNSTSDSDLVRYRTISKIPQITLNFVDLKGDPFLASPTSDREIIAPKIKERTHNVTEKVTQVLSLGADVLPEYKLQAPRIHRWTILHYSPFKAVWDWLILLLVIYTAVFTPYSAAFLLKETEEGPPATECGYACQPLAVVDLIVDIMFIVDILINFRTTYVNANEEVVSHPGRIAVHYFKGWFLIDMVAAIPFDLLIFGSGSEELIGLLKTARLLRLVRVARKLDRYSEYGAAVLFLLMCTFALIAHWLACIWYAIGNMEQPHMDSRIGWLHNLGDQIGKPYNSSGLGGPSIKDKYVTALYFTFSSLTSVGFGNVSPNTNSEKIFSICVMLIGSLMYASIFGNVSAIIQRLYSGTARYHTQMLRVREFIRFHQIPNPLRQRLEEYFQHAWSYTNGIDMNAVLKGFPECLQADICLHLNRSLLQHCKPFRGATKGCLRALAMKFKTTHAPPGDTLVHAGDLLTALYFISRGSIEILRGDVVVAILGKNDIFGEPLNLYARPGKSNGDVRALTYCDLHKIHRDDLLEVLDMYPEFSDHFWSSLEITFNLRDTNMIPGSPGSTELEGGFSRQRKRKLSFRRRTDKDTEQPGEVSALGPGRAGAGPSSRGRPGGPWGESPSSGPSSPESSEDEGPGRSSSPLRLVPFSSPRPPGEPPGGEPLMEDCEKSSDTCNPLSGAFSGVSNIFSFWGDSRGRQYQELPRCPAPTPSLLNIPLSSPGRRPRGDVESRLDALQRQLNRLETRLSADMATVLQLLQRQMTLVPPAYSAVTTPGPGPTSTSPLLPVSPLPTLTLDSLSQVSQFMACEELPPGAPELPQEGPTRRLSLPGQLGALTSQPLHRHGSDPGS
row,SMILES,"hERG current change (%, negative = inhibition) at 1uM [%]"
1,CCOc1ccccc1N1CCN(c2nc3ccccc3nc2C(C#N)C(=O)OC(C)C)CC1 (stereo not shown),12.5
2,COC(=O)C(C)Sc1nc2c(c(=O)[nH]c(=O)n2C)n1CCC(C)C (stereo not shown),4.51
3,O=C(Nc1ccc2c(c1)OCCO2)C1CCN(C(=O)c2ccc([N+](=O)[O-])cc2)CC1,-16.3
4,CCOC(=O)CS(=O)(=O)c1ccc(O)cc1,26.2
5,CCN(CC)CCN1C(=O)c2ccccc2NC1c1ccc(Br)cc1 (stereo not shown),-82.8
6,CCOC(=O)C1=C(Cc2ccc(F)cc2)C(=O)c2ccccc2C1=O,6.27
7,O=C(Nc1cccc(Cl)c1)c1cncn1-c1ccc(F)cc1,-52.8
8,Cl.Nc1c2c(nc3ccccc13)CCCC2,-12.6
9,CC(C)CN(C(=O)CN1CCN(S(=O)(=O)c2ccccc2)CC1)c1c(N)n(CC(C)C)c(=O)[nH]c1=O,-2.18
10,Cc1cc(=O)n2nc(N3CCCC(C(=O)NCCC4=CCCCC4)C3)sc2n1 (stereo not shown),-4.44
11,COc1ccc(C(=O)N2CCN(CCCc3ccccc3)CC2)cc1OC.O=C(O)C(=O)O,-61.8
12,COc1cccc(NC(=O)C2CCCO2)c1 (stereo not shown),11.7
13,CCN(CCCC(=O)c1ccc(F)cc1)CCc1ccccc1.Cl,-86.5
14,C=CCNC(=O)NS(=O)(=O)c1ccc(C)cc1,16.6
15,Cc1cnc(C(=O)NC2CC(C)(C)Cc3c2cnn3-c2cccc(F)c2)cn1 (stereo not shown),3.82
16,CSCC(C)N1CCC(CO)(CCCc2ccccc2)CC1 (stereo not shown),-11.2
17,O=C(COc1nncc2ccccc12)NCCC1=CCCCC1,9.4
18,O=C(Nn1c(O)c(C=C2N=c3ccccc3=N2)sc1=S)c1ccccc1Cl,0.388
19,CCOC(=O)c1c(NC(=S)Nc2ccc(Cl)cc2)sc2c1CCN(C)C2,-57.4
20,CCCCN1C(Nc2ccccc2)=NC[C@@H]1Cc1ccccc1,-44.2
21,CN1CCN(c2nc(-c3ccncc3)nc3ccccc23)CC1,-64.9
22,O=C(CN1CCc2ccccc2C1)Nc1ccccc1C(=O)NC1CC1,3.95
23,O=C(Nc1cccc(F)c1)N1CCN(C/C=C/c2ccccc2)CC1,-19.1

row,SMILES,"hERG current change (%, negative = inhibition) at 1uM [%]"
1,Clc1cccc(CSc2nnc(-c3cccnc3)n2Cc2ccco2)c1,-61
2,OC(COC(c1ccccc1)c1ccccc1)CN1CCCCC1 (stereo not shown),-18.5
3,Cc1cc(C)c(S(=O)(=O)Cc2ccc(Cl)cc2)c(=O)[nH]1,9.42
4,CCN1CCN(c2nc(-c3ccccc3Cl)nc3ccccc23)CC1.Cl,-39.1
5,Cc1onc(NC(=O)NC(=O)c2c(F)cccc2Cl)c1Br,10.4
6,Cc1cnc(-c2nnc(N(C)C(=O)c3cccnc3)s2)cn1,10.2
7,CCCCN(CCCC)/C(N)=N/c1nc(C)cc(C)n1,-51.8
8,CC(C)(C)NC(=O)c1ccc2nsnc2c1,6.08
9,Cc1ccc(S(=O)(=O)NCCC(=O)NC(C)CCc2ccccc2)cc1 (stereo not shown),-10.7
10,COc1ccccc1/C=c1\sc2nc(-c3ccco3)nn2c1=O,17.5
11,CCCn1c(N)c(C(=O)CN(C)CC(=O)Nc2c(Cl)cccc2Cl)c(=O)[nH]c1=O,0.55
12,CCN1CCN(C(=O)/C=C/c2ccc(C)cc2)CC1,4.54
13,COc1ccc(CN2CCCN(S(=O)(=O)c3ccc(Br)cc3)CC2)cc1,-75.6
14,CC1CCCCN1C(=O)C(Cc1ccccc1)N1C(=O)C2CCCCC2C1=O (stereo not shown),10.7
15,COCCNC(=S)Nc1ccc2nc(N3CCN(C)CC3)cc(C)c2c1,9.02
16,Cc1cccc(OCC(O)Cn2c(=N)n(Cc3ccccc3)c3ccccc32)c1.Cl (stereo not shown),-16.4
17,O=C(NCCO)/C(=C\c1ccc(Br)cc1)NC(=O)c1cccs1,6.96
18,N=c1c(C(=O)NCCc2ccccc2)cc2c(=O)n3ccccc3nc2n1Cc1ccco1,-67.5
19,CCOC(=O)c1cnc(SC2CC(=O)N(c3cccc(OC)c3)C2=O)nc1N (stereo not shown),11.3
20,CC(C)COC(=O)NC1c2ccccc2Oc2ccccc21,-2.38
21,CCSC1(SCC)N=C(N)C2(C#N)C(c3ccccc3)NC3=C(CCC3)C12C#N (stereo not shown),14.4
22,CCCc1cc(=O)[nH]c(SCC(=O)N(C)C2CCCCC2)n1,13.3
23,COc1ccccc1N1CCN(C(=O)C(OC(C)=O)c2ccccc2)CC1 (stereo not shown),11.8
